Out of some 69,000 compounds screened, about 8,600 (12%) showed an effect of 50% or more. The list comes from a sample in which strong results are over-represented; it also holds similar structures and randomly drawn compounds.
tested on: Plasmodium berghei; assay: Screen against P. berghei liver stage (PbLuc), transformed with Luciferase, at 10uM; assay type: functional, HepG2; conditions: tested at 10 uM

SMILES | INHIBITION [%]
CCOCCCC(=O)N1CCCC1c1nc(-c2ccccc2F)c[nH]1 (stereo not given) | 29.5
Cc1nn(C)c(C)c1C1CCCN1Cc1ccc(C(N)=O)cc1 (stereo not given) | 13.3
COc1ccc2c(C)c(C(=O)NC3CCCOC3)oc2c1 (stereo not given) | 60.9
CCCn1ncc(-c2ccnc(NC3CCCc4ccccc43)n2)c1C (stereo not given) | 77.2
Cc1noc(CCCc2nc(C3CCOC3)no2)n1 (stereo not given) | 5.87
CC(C)c1nnc(CN2CCCC(c3cc(C(N)=O)[nH]n3)C2)o1 (stereo not given) | 33.7
Cn1ccnc1C1(O)CCN(C(=O)Cc2ccccc2)CC1 | 7.635
COc1cc(CCC(=O)NC(C)(C)C)ccc1OCC(F)(F)F | -17.4
O=C(NCCNc1ccc(C(F)(F)F)cn1)c1cncc(Br)c1 | 26.1
COc1ccc(NC(=O)CCC(C)C)c(N2CCN(C(C)=O)CC2)n1 | 68.8
Cc1nc(N2CCC(C)CC2)ncc1-c1cc(O)nc(N2CCCC2)n1 | 53.2
Fc1ccccc1C1(CNC2CCOC3(CCOCC3)C2)CCCC1 (stereo not given) | 14.4
Cc1noc2nc(C3CCN(CC4=CCCOC4)CC3)cc(C(F)F)c12 | 39.8
c1ccc(Cc2nc(CNCCn3cccn3)cs2)cc1 | 21.5
N#Cc1cccc(N2CCCC3(CCC(=O)N(C4CCCC4)C3)C2)n1 (stereo not given) | 18.9
CCN(CC)CC1CN(Cc2nccs2)Cc2nccn2C1 (stereo not given) | -42.8
Cc1nn(C)c2cnn(Cc3ccc(C(=O)NCC4CCCO4)o3)c12 (stereo not given) | 17.6
Cn1ccnc1CN1CCCN(Cc2noc(C3CC3)n2)CC1 | 11.2
COCCN(CCOC)C(=O)c1cccc(Cn2nc(C)cc2C)c1 | 11.1
CC(C)COCC1CN(C(=O)c2cscn2)Cc2ncn(C)c21 (stereo not given) | 34.9
Cc1cc(C)c2c(OCC(=O)NC(C)C)nn(C)c2n1 | 37.1
CN(C)CC1CSCCCN1C(=O)c1cccc(C(F)(F)F)c1 (stereo not given) | 4.35
O=C(c1ccncc1)N1CCCn2c(CN3CCCC3)nnc2C1 | 35.7
CCS(=O)(=O)c1ncc(CN2CCN(C)CC2)n1CCc1ccccc1 | 38.7

SMILES | INHIBITION [%]
COc1cc(Cl)ccc1C(=O)N1CCCC(n2nc(C)nc2C)C1 (stereo not given) | 19.4
CCCn1nc2c(cc1=O)CN(Cc1nc(C)c3ccccc3n1)CC2 | 34.6
CC(C)n1ncc2c1NC(=O)CC2c1ccccc1Cl (stereo not given) | 9.32
COCCCNC(=O)c1ccccc1S(C)(=O)=O | 18.4
CCN(Cc1nccs1)Cc1cc(Cl)ccc1OC | 15.3
COc1cccc(Cc2nc3c([nH]2)CC(C)(C)CNC3=O)c1OC | 55.5
CC(C)CNC(=O)c1cc(Br)c2c(c1)OCCO2 | 51.8
COCCNC(=O)CN1CC=C(n2c(C)nc(=O)c3ccccc32)CC1 | 6.33
CC(C)N1CCC(c2nccnc2Nc2ncccn2)CC1 | 42.4
COC[C@H]1CCC[C@]12CN(S(=O)(=O)c1cccs1)CCO2 | -0.554
Clc1ccc(OCCN2CCN(CCn3cncn3)CC2)cc1 | 47.4
COCCN1CCC2(COCc3cnc(N4CCOCC4)nc32)C1 (stereo not given) | 52.3
Cc1cc(C(=O)N2CCN(c3nc4ccccc4s3)CC2)no1 | 36.8
CCN1C[C@H]2CCN(C(=O)c3cc[nH]n3)CC[C@H]2S1(=O)=O | 63.5
CN(C)c1cccc(C2CCCN2S(=O)(=O)c2cn(C)cn2)n1 (stereo not given) | -52.6
CC(=O)N1CCN(CCNc2ncc(Br)cc2C)CC1 | 54.4
CC(C)(C)NC(=O)C1(Cc2ccccc2-c2ccncc2)CCOCC1 | 17.1
CNC(=O)CN(C)C(=O)Cc1csc(C(C)C)n1 | 12.3
Cc1ccc(Oc2ncccc2C(=O)N(C)CC2OCCO2)c(C)c1 | -17.2
CC(C)N1CCOCC2(CCCN(C(=O)CCc3cccnc3)C2)C1 (stereo not given) | 35.4
CC(C)CCNC(=O)c1c(-n2cnnn2)sc2c1CCCC2 | 23.4
Cc1noc(C)c1CN1C[C@@H]2COC[C@@H](C(=O)N3CCCCO3)[C@@H]2C1 | 39.2
COc1ccc(-c2noc(C(N)CCSC)n2)cc1 (stereo not given) | 36.2
Cc1cnn(CC2CN(CCCS(C)(=O)=O)CCO2)c1 (stereo not given) | -12.1

SMILES | INHIBITION [%]
CN1CC(=O)N(c2ccccc2)CC12CCN(Cc1nccs1)C2 (stereo not given) | -35.9
Cc1cc(C(=O)N2CCCC(C)C2)ccc1NCc1nc(C(C)C)no1 (stereo not given) | 18.2
CCc1nccn1CC(=O)Nc1cccc(N2CCCC2)c1 | 74.55
Cc1ccc(S(=O)(=O)N2CCC(Oc3ccccn3)CC2)c(C)c1 | 78.2
COc1ccc(C2OC(COc3ccc(C)cc3)=NN2C(C)=O)cc1 (stereo not given) | -13.6
CC(SCCS(C)(=O)=O)c1nc(Cc2ccccc2)no1 (stereo not given) | 13.5
CC(C)c1nc2c(n1C)CCN(Cc1nc(-c3ccsc3)no1)C2 | 47.6
CCSCCC(=O)N1CCc2[nH]nc(COc3ccccc3)c2C1 | 10.9
CN(CCc1ccc2c(c1)CCO2)C1CCS(=O)(=O)CC1 | 19
Cc1cccc(CN2C[C@@H]3COC[C@]3(CNC(=O)c3ccsc3)C2)n1 | 39.8
Fc1ccccc1C1NCCc2cc3c(cc21)OCCO3 (stereo not given) | 2.6
Nc1ncccc1C(=O)NCc1cccc(Cl)c1 | 69.8
O=C(Nc1cccnc1)[C@@H]1CCO[C@@H]2CCN(Cc3cccnc3)C[C@@H]21 | 12.7
CSCC(=O)N1CCc2c(cnc(C)c2-c2noc(-c3cscn3)n2)C1 | 16.7
Nc1cc2c(nn1)CCN(C(=O)CC1CCCCC1)C2 | 50.3
COc1cccc(COCC(=O)N2CCCC(n3cncn3)C2)c1 (stereo not given) | -24.2
CCN1C(=O)C[C@@H]2[C@@H]1CCN2S(=O)(=O)Cc1ccc(C)cc1 | -17.1
COc1ncccc1CNC(=O)c1cc(Cl)ccn1 | -22.8
CCCc1nc(CN2CCN(CC(O)c3ccccc3)CC2)no1 (stereo not given) | 34.5
COc1ccccc1C1=NOC(CC2(C(=O)NC(C)C)CCOCC2)C1 (stereo not given) | -29.8
Cc1ccc(N2CCN(C3CCc4ccccc4C3)CC2)nn1 (stereo not given) | 53.9
CN(C)[C@@H]1CO[C@H](CNC(=O)c2cccs2)[C@H]1O | 44.1
